Measured values as given in PubChem BioAssay AID1578 (Sanford-Burnham Center for Chemical Genomics, 2009).
Among all 290,000 compounds or so, about 3,000 (1%) were called active. This is one part of a sample in which actives are shown more often than they occur. Cut-off read from the data, not from the text of the source: active = inhibition mostly above about 36% (no sharp cut-off); inactive = mostly below about 34%.

Test: NOD1 signaling inhibitors, primary screen, cell-based, luminescence, uHTS (AID 1578);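 note: HEK-293T reporter cells stimulated with the NOD1 agonist gamma-tri-DAP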
Details: NOD1-driven NF-kB luciferase reporter cells, at 4 µM, hits give high values
In the case of `COCc1cc(C)nc(SCc2ccc([N+](=O)[O-])cc2)c1C#N`, the inhibition is reported as 9.9% (inactive).
In the case of `CC(Cl)C(=O)c1ccc2c(c1)CCN2C(=O)C1CC1` (stereo unspecified), the inhibition is reported as 43.8% (inactive).
In the case of `COc1ccc(CCn2c(C)c(C(C)=O)c(C(C)=O)c2C)cc1OC`, the inhibition is reported as -23.3% (inactive).
In the case of `COc1cc2c(cc1OC)CN(CC(=O)Nc1ccc(C)c(S(=O)(=O)N3CCOCC3)c1)CC2`, the inhibition is reported as -14.6% (inactive).
For `Cc1ccc(C)c(S(=O)(=O)N=Nc2c(O)[nH]c3ccccc23)c1`, the inhibition was -24.6% (inactive).
In the case of `CC(CC(=O)O)CC(=O)Nc1cc([N+](=O)[O-])ccc1O` (stereo unspecified), the inhibition is reported as -14.6% (inactive).
In the case of `COC(=O)Nc1ccc(S(=O)(=O)NC2CCS(=O)(=O)C2)cc1` (stereo unspecified), the inhibition is reported as -9.9% (inactive).
In the case of `CC(OC(=O)c1ccco1)C(=O)Nc1ccc(Cl)cn1` (stereo unspecified), the inhibition is reported as -26.7% (inactive).
With `CCCSc1nnc(NC(=O)c2nc(SC)ncc2Cl)s1` the inhibition was -10.4% (inactive).
In the case of `O=c1cc(N2CCN(c3ccc(F)cc3)CC2)[nH]c(=O)n1Cc1ccc(F)cc1`, the inhibition is reported as -13% (inactive).
For `Cc1ccc2sc(NNC(=O)c3cc(-c4cccs4)nc4ccccc34)nc2c1C`, the inhibition was -36.7% (inactive).
In the case of `N/C(=N\OC(=O)c1ccccc1Cl)c1ccccn1`, the inhibition is reported as 54.7% (active).
For `COc1cc2c(cc1OC)C(C1C(=O)CCCC1=O)N(C(=O)CCl)CC2` (stereo unspecified), the inhibition was -8% (inactive).
With `CC1CCN(c2ncnc3c2cnn3-c2ccccc2)CC1` the inhibition was -77.4% (inactive).
With `Cc1nn(C)cc1/C=C/C(=O)c1ccccc1` the inhibition was -44.5% (inactive).
For `COc1ccccc1-c1cn[nH]c1-c1ccc(OCc2ccccc2F)cc1O`, the inhibition was 0% (inactive).
In the case of `COCCC(=O)NC1CCCc2c1cnn2-c1cccc(C)c1C` (stereo unspecified), the inhibition is reported as -25.1% (inactive).
With `Cc1cc2oc(=O)cc(CN3CCOCC3)c2cc1Cl` the inhibition was 6.3% (inactive).
In the case of `CCCCC[n+]1cccc2c3ccccc3ccc21`, the inhibition is reported as 33.7% (inactive).
For `O=C(NCCCN1CCCC1)[C@H](CSCc1ccccc1)N1Cc2ccccc2C1=O`, the inhibition was -6.7% (inactive).
For `O=C(NNC(=S)Nc1ccccc1)c1ccccc1[N+](=O)[O-]`, the inhibition was -34.4% (inactive).
With `C=CCn1c(Oc2cccc(C)c2)nc2c1c(=O)n(C)c(=O)n2C` the inhibition was -2.9% (inactive).
With `CC(=O)/C(=C/c1ccccc1)C(=O)Nc1ccccc1C` the inhibition was 35.2% (inactive).
In the case of `O=C1N/C(=N\c2ccccn2)SC1Cc1ccc(Cl)cc1` (stereo unspecified), the inhibition is reported as 103% (active).
For `Cc1ccc(-c2nc3cnccn3c2Nc2ccccc2)o1`, the inhibition was -18.2% (inactive).
For `COc1cccc(OC)c1C(=O)Nc1cc(C)nn1-c1nc2ccccc2[nH]1`, the inhibition was -24.9% (inactive).
With `Cn1ncnc1SCc1cn2cccnc2n1` the inhibition was -16.1% (inactive).
With `CNC(=S)N/N=C/c1cn(Cc2ccc(C)cc2)c2ccccc12` the inhibition was 70.4% (active).
For `Cc1nc(NCc2ccco2)c2c(C)c(C)sc2n1`, the inhibition was 97.6% (active).
For `Cc1ccc2c(c1)CCCN2C(=O)Nc1ccc2c(c1)OCO2`, the inhibition was -2.3% (inactive).
With `CCOC(=O)C1=C(CCl)NC(=O)NC1c1ccc2c(c1)OCO2` (stereo unspecified) the inhibition was 72.5% (active).
With `Cc1ccc(CNC(=O)Cn2cncn2)cc1` the inhibition was 8.6% (inactive).
For `O=C1N(c2ccccc2)C[C@@H]2C[C@@H](c3cc4ccccc4o3)N3CCC[C@@]123`, the inhibition was 98% (active).
For `COc1cc(Br)c(CN2CCCN(C)CC2)cc1OC`, the inhibition was -24.3% (inactive).
In the case of `Fc1ccc(-c2noc(-c3ccc4c(c3)CCO4)n2)cc1`, the inhibition is reported as -17.4% (inactive).
In the case of `CCc1c(O)nc(SCC(=O)Nc2ccccc2C)n(-c2ccc(C)cc2)c1=O`, the inhibition is reported as -22.6% (inactive).
In the case of `COC(=O)c1sccc1NC(=O)CSc1ccccc1NS(=O)(=O)c1ccc(Cl)cc1`, the inhibition is reported as 44.2% (inactive).
In the case of `CC1Cc2cc(S(=O)(=O)N3CCC(C(N)=O)CC3)ccc2N1C(=O)C1CC1` (stereo unspecified), the inhibition is reported as -42.9% (inactive).
In the case of `COc1ccc2[nH]cc(C(=O)CN3CCN(C/C=C/c4ccccc4)CC3)c2c1`, the inhibition is reported as -1.2% (inactive).
With `CC1CCc2cc(F)ccc2N1C(=O)CCl` (stereo unspecified) the inhibition was 66.7% (active).
For `CSc1ccc(/C=N/Nc2cccc(C(=O)O)c2)cc1`, the inhibition was 83.8% (active).
With `CSCCOC(=O)C1=C(C)NC(=O)NC1c1ccc2c(c1)OCO2` (stereo unspecified) the inhibition was -24.6% (inactive).
With `CCC1OC2(C)OC(=N)C1(C#N)C(C#N)(C#N)C2c1ccccc1` (stereo unspecified) the inhibition was -1.7% (inactive).
With `CCOC(=O)CC(NC(=O)c1ccco1)c1ccccc1Cl` (stereo unspecified) the inhibition was -14.8% (inactive).
For `CCN(C(=O)c1c(-c2ccccc2Cl)noc1C)C1CCCCC1`, the inhibition was -10.1% (inactive).
In the case of `CNc1ccc(/C=C2\COc3ccccc3C2=O)cc1[N+](=O)[O-]`, the inhibition is reported as -7.1% (inactive).
For `Cc1ccc(SCCC(=O)NCCSCc2ccccc2C)cc1`, the inhibition was -35.1% (inactive).
For `COc1ccc(N=Nc2ccc(O)c3ncccc23)cc1`, the inhibition was 108% (active).
With `CCC(SC1=NCCS1)C(=O)Nc1nnc(-c2ccccc2OC)s1` (stereo unspecified) the inhibition was -17.6% (inactive).
For `Cn1c(=O)c2c(nc3n2CC(COc2ccccc2)O3)n(C)c1=O` (stereo unspecified), the inhibition was -8.7% (inactive).
In the case of `COc1ccc(CCCC(=O)Nc2ccc(F)cc2)cc1`, the inhibition is reported as 11.5% (inactive).
In the case of `COc1cc(/C=C(/C(=O)c2cccs2)c2nc3ccccc3[nH]2)cc(OC)c1O`, the inhibition is reported as 98.8% (active).
With `O=C(CSc1nccn1Cc1ccccc1)NC1CCCC1` the inhibition was 12.2% (inactive).
In the case of `COc1cc(/C=N/O)ccc1OCc1ccc(Cl)cc1`, the inhibition is reported as -6.6% (inactive).
For `COC(=O)c1cc(-c2ccccc2)sc1NC(=O)c1cc(C)on1`, the inhibition was -4.3% (inactive).
For `O=C(Oc1ccc(Br)cc1C(=S)N1CCOCC1)c1ccc(F)cc1`, the inhibition was -9.9% (inactive).
In the case of `CCCCNC(=O)c1cc2c(=O)n(CC)c3ccccc3c2s1`, the inhibition is reported as -5.9% (inactive).
In the case of `O=C(c1ccco1)N(Cc1ccco1)Cc1cc2ccccc2[nH]c1=O`, the inhibition is reported as 5.8% (inactive).
In the case of `CCOC(=O)N1CCC(NC(=S)Nc2ccc3nc(N4CCN(CC)CC4)cc(C)c3c2)CC1`, the inhibition is reported as 48.8% (active).
For `Cc1ccc(C(=O)N2CCCC(C(=O)c3ccc(Oc4ccccc4)cc3)C2)cn1` (stereo unspecified), the inhibition was 61% (active).
With `CCCC(=O)NC(C)c1nc2ccccc2n1CC` (stereo unspecified) the inhibition was -18.7% (inactive).
With `CC(Cc1ccccc1)C(=O)NCc1ccncc1` (stereo unspecified) the inhibition was -26.7% (inactive).
For `C=CCn1c(O)c(CN2CCCCC2)c(C)c(C#N)c1=O`, the inhibition was -25.8% (inactive).
In the case of `C=CCN(Cc1cc(OC)ccc1OC)S(=O)(=O)N(C)C`, the inhibition is reported as 3.4% (inactive).
For `CCN(CC(=O)Nc1c(F)cccc1F)C(=O)c1n[nH]c2ccccc12`, the inhibition was -21.6% (inactive).
With `CCOCCn1c(=NC(=O)/C=C/c2ccccc2Cl)sc2cc(NC(C)=O)ccc21` the inhibition was 18.1% (inactive).
For `CCOC(=O)c1c(NC(=O)c2cccs2)sc2c1CCN(C(=O)OCC)C2`, the inhibition was 14% (inactive).
In the case of `CCn1c(-c2ccccc2)c(C(=O)CCl)c2ccccc21`, the inhibition is reported as 79.5% (active).
With `COc1cc(NC(=O)COc2ccc(Cl)cc2)ccc1-c1cc2ccccc2oc1=O` the inhibition was 12.1% (inactive).
For `CC1=NN(C(=O)c2ccc(Cn3nc(C)c([N+](=O)[O-])c3C)o2)C(O)(C(F)(F)F)C1` (stereo unspecified), the inhibition was -21.3% (inactive).
For `CC(C(=O)NC1CCCC1)N(C(=O)Cn1nnc(-c2ccc(F)cc2)n1)c1ccccc1F` (stereo unspecified), the inhibition was 82.7% (active).
For `O=C(Nc1ccon1)C12CC3CC(C1)CC(n1cnc([N+](=O)[O-])n1)(C3)C2`, the inhibition was -18.8% (inactive).
For `Cc1c(NC(=O)Nc2cccc(C#N)c2)c(=O)n(-c2ccccc2)n1C`, the inhibition was -8.2% (inactive).
For `CC1CCCN(c2ccc3nc4ccccc4c(=O)n3n2)C1` (stereo unspecified), the inhibition was 28.3% (inactive).
With `COc1cc(Br)c(CC(=O)O)cc1OC` the inhibition was 4% (inactive).
With `CC(=O)c1c(C)[nH]c(C(=O)Nc2ccccc2Cl)c1C` the inhibition was -16.6% (inactive).
With `Cc1c(C(C)C)c(=O)n(-c2ccc(S(=O)(=O)NC(C)C)cc2)n1C` the inhibition was 8.6% (inactive).
For `O=C(/C=C/c1ccccc1)Nc1cccc(C(=O)O)c1`, the inhibition was 96.6% (active).
In the case of `NS(=O)(=O)c1ccc(CNC(=O)CSc2ccccc2)cc1`, the inhibition is reported as -19.9% (inactive).
In the case of `O=C(O)c1[nH]c2ccccc2c1C(c1cc(Br)ccc1O)c1c(C(=O)O)[nH]c2ccccc12`, the inhibition is reported as 76.6% (active).
In the case of `Cc1ccc(C(=O)Nc2ccc(Br)c(C(F)(F)F)c2)cc1`, the inhibition is reported as -51.3% (inactive).
For `CCN(CC)CCCNC1=C(Cl)C(=O)c2ccccc2C1=O`, the inhibition was 98.9% (active).
In the case of `COc1ccccc1N(C(=O)c1snc(C(N)=O)c1N)C(C(=O)NC1CCCC1)c1ccc(N(C)C)cc1` (stereo unspecified), the inhibition is reported as -3% (inactive).
For `COc1ccc(-n2c(=O)c(CCC(=O)N(C)Cc3ccccc3C)nc3ccccc32)cc1`, the inhibition was -8.4% (inactive).
For `CCOC(=O)c1ccccc1NC(=O)c1c(F)c(F)c(F)c(F)c1F`, the inhibition was -18.5% (inactive).
In the case of `CC(CC(=O)NCCc1ccc(F)cc1)c1ccccc1` (stereo unspecified), the inhibition is reported as -24.3% (inactive).
In the case of `Cc1cc(C)nc(SCC(=O)Nc2ncc(C(F)(F)F)cc2Cl)n1`, the inhibition is reported as -28.9% (inactive).
In the case of `COc1cccc2c1C(CO)N1C(C#N)C3CC(C(=O)O)C(C1C2)N3C` (stereo unspecified), the inhibition is reported as 102% (active).
In the case of `CN(NS(=O)(=O)c1ccc(Br)cc1)c1nc(C(F)(F)F)nc2ccccc12`, the inhibition is reported as 31.4% (active).
With `O=C(NNC(=O)c1ccccn1)c1cccc([N+](=O)[O-])c1` the inhibition was -43.1% (inactive).
In the case of `O=C(NCCc1ccccc1)c1ccc(CS(=O)Cc2cccc(Cl)c2)o1` (stereo unspecified), the inhibition is reported as -20.6% (inactive).
